Source: paper PMC12820563, “FoxP3 forms a head-to-head dimer in vivo and stabilizes its multimerization on adjacent microsatellites”
In all, about 16,000 sequences were measured (“rpm ratio (pull-down/input)”: median about 0.94, highest 2% from about 1.7 on). The list comes from a sample in which the highest values are over-represented; it also holds similar and randomly drawn sequences.

Molecular target: T1, MBP-FoxP1dN (Mus musculus, UniProt P58462 326-579)
T1 sequence: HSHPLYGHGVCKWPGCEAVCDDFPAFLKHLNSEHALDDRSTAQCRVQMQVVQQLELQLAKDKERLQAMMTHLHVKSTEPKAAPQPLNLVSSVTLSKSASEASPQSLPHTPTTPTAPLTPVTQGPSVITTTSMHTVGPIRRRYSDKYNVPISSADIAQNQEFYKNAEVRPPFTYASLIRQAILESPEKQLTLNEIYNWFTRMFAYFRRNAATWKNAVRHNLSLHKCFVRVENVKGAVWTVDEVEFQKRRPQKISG
Assay: PD-seq (MBP pull-down with sequencing); 20 mM Tris-HCl pH 7.5, 100 mM NaCl, 1.5 mM MgCl2, 0.4 uM protein, 0.1 uM dsDNA library, 30 min, room temperature, amylose pull-down; high values mean tight binding
Conditions: protein: recombinant; tags: His6-MBP; chain copies: 2; dsDNA, one strand shown
Summary of the method: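 E. coli-expressed mouse FoxP3 or FoxP1 fragment, N-terminus removed and tagged with His6-MBP, was used at 0.4 µM against 0.1 µM of a Klenow-filled degenerate double-stranded DNA library. After 30 min at room temperature in Tris pH 7.5 buffer with NaCl and MgCl2, complexes were pulled down on amylose resin and washed three times. Binding is pull-down over input reads-per-million enrichment from pooled replicates of the proteinase K-released, PCR-barcoded, Illumina-sequenced DNA.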

In order of rising binding signal:
1. GATGATTGTTCTCCCAGCTGATGAATTCCTTCTCTCGAGTAAACAAATTTTCCTAATCTTTCTGTTCAAGCGCCATCTAC  0.736 RPM ratio (pull-down/input)
2. GATGATTGTTCTCCCAGCTGATGAATTGAATGGCTCGAGTAAACAAATTTTCCTAATCTTTCTGTTCAAGCGCCATCTAC  0.823 RPM ratio (pull-down/input)
3. GATGATTGTTCTCCCAGCTGATGAATTGACCGAGTCGAGTAAACAAATTTTCCTAATCTTTCTGTTCAAGCGCCATCTAC  0.835 RPM ratio (pull-down/input)
4. GATGATTGTTCTCCCAGCTGATGAATTCTTTAAGTCGAGTAAACAAATTTTCCTAATCTTTCTGTTCAAGCGCCATCTAC  0.837 RPM ratio (pull-down/input)
5. GATGATTGTTCTCCCAGCTGATGAATTCTGGGCTTCGAGTAAACAAATTTTCCTAATCTTTCTGTTCAAGCGCCATCTAC  0.843 RPM ratio (pull-down/input)
6. GATGATTGTTCTCCCAGCTGATGAATTCAGCACTTCGAGTAAACAAATTTTCCTAATCTTTCTGTTCAAGCGCCATCTAC  0.847 RPM ratio (pull-down/input)
7. GATGATTGTTCTCCCAGCTGATGAATTTCTAGTTTCGAGTAAACAAATTTTCCTAATCTTTCTGTTCAAGCGCCATCTAC  0.858 RPM ratio (pull-down/input)
8. GATGATTGTTCTCCCAGCTGATGAATTCTTCGTGTCGAGTAAACAAATTTTCCTAATCTTTCTGTTCAAGCGCCATCTAC  0.867 RPM ratio (pull-down/input)
9. GATGATTGTTCTCCCAGCTGATGAATTAGTTCTGTCGAGTAAACAAATTTTCCTAATCTTTCTGTTCAAGCGCCATCTAC  0.873 RPM ratio (pull-down/input)
10. GATGATTGTTCTCCCAGCTGATGAATTAGTCACCTCGAGTAAACAAATTTTCCTAATCTTTCTGTTCAAGCGCCATCTAC  0.877 RPM ratio (pull-down/input)
11. GATGATTGTTCTCCCAGCTGATGAATTATCGTCGTCGAGTAAACAAATTTTCCTAATCTTTCTGTTCAAGCGCCATCTAC  0.884 RPM ratio (pull-down/input)
12. GATGATTGTTCTCCCAGCTGATGAATTGGAAGCGTCGAGTAAACAAATTTTCCTAATCTTTCTGTTCAAGCGCCATCTAC  0.893 RPM ratio (pull-down/input)
13. GATGATTGTTCTCCCAGCTGATGAATTCCCTGTTTCGAGTAAACAAATTTTCCTAATCTTTCTGTTCAAGCGCCATCTAC  0.907 RPM ratio (pull-down/input)
14. GATGATTGTTCTCCCAGCTGATGAATTCTCTGTTTCGAGTAAACAAATTTTCCTAATCTTTCTGTTCAAGCGCCATCTAC  0.91 RPM ratio (pull-down/input)
15. GATGATTGTTCTCCCAGCTGATGAATTGAATAAGTCGAGTAAACAAATTTTCCTAATCTTTCTGTTCAAGCGCCATCTAC  0.918 RPM ratio (pull-down/input)
16. GATGATTGTTCTCCCAGCTGATGAATTCGTCGTGTCGAGTAAACAAATTTTCCTAATCTTTCTGTTCAAGCGCCATCTAC  0.922 RPM ratio (pull-down/input)
17. GATGATTGTTCTCCCAGCTGATGAATTTTAAATTTCGAGTAAACAAATTTTCCTAATCTTTCTGTTCAAGCGCCATCTAC  0.924 RPM ratio (pull-down/input)
18. GATGATTGTTCTCCCAGCTGATGAATTCAACATTTCGAGTAAACAAATTTTCCTAATCTTTCTGTTCAAGCGCCATCTAC  0.941 RPM ratio (pull-down/input)
19. GATGATTGTTCTCCCAGCTGATGAATTTCGCATGTCGAGTAAACAAATTTTCCTAATCTTTCTGTTCAAGCGCCATCTAC  0.944 RPM ratio (pull-down/input)
20. GATGATTGTTCTCCCAGCTGATGAATTTCAACATTCGAGTAAACAAATTTTCCTAATCTTTCTGTTCAAGCGCCATCTAC  0.964 RPM ratio (pull-down/input)
21. GATGATTGTTCTCCCAGCTGATGAATTAACATCGTCGAGTAAACAAATTTTCCTAATCTTTCTGTTCAAGCGCCATCTAC  0.998 RPM ratio (pull-down/input)
22. GATGATTGTTCTCCCAGCTGATGAATTGAGTCAATCGAGTAAACAAATTTTCCTAATCTTTCTGTTCAAGCGCCATCTAC  1.01 RPM ratio (pull-down/input)
23. GATGATTGTTCTCCCAGCTGATGAATTAGACGTATCGAGTAAACAAATTTTCCTAATCTTTCTGTTCAAGCGCCATCTAC  1.02 RPM ratio (pull-down/input)
24. GATGATTGTTCTCCCAGCTGATGAATTTCGTGTTTCGAGTAAACAAATTTTCCTAATCTTTCTGTTCAAGCGCCATCTAC  1.02 RPM ratio (pull-down/input)
25. GATGATTGTTCTCCCAGCTGATGAATTCCTGATTTCGAGTAAACAAATTTTCCTAATCTTTCTGTTCAAGCGCCATCTAC  1.02 RPM ratio (pull-down/input)
26. GATGATTGTTCTCCCAGCTGATGAATTTCTAGCATCGAGTAAACAAATTTTCCTAATCTTTCTGTTCAAGCGCCATCTAC  1.06 RPM ratio (pull-down/input)
27. GATGATTGTTCTCCCAGCTGATGAATTAGTAATTTCGAGTAAACAAATTTTCCTAATCTTTCTGTTCAAGCGCCATCTAC  1.07 RPM ratio (pull-down/input)
28. GATGATTGTTCTCCCAGCTGATGAATTCGAGTTTTCGAGTAAACAAATTTTCCTAATCTTTCTGTTCAAGCGCCATCTAC  1.08 RPM ratio (pull-down/input)
29. GATGATTGTTCTCCCAGCTGATGAATTACAGTGTTCGAGTAAACAAATTTTCCTAATCTTTCTGTTCAAGCGCCATCTAC  1.16 RPM ratio (pull-down/input)
30. GATGATTGTTCTCCCAGCTGATGAATTATAAGTATCGAGTAAACAAATTTTCCTAATCTTTCTGTTCAAGCGCCATCTAC  1.19 RPM ratio (pull-down/input)
31. GATGATTGTTCTCCCAGCTGATGAATTCGTGTGTTCGAGTAAACAAATTTTCCTAATCTTTCTGTTCAAGCGCCATCTAC  1.22 RPM ratio (pull-down/input)
32. GATGATTGTTCTCCCAGCTGATGAATTCATTGCATCGAGTAAACAAATTTTCCTAATCTTTCTGTTCAAGCGCCATCTAC  1.24 RPM ratio (pull-down/input)
33. GATGATTGTTCTCCCAGCTGATGAATTTAGTATTTCGAGTAAACAAATTTTCCTAATCTTTCTGTTCAAGCGCCATCTAC  1.24 RPM ratio (pull-down/input)
34. GATGATTGTTCTCCCAGCTGATGAATTAAACAGATCGAGTAAACAAATTTTCCTAATCTTTCTGTTCAAGCGCCATCTAC  1.27 RPM ratio (pull-down/input)
35. GATGATTGTTCTCCCAGCTGATGAATTCATGCATTCGAGTAAACAAATTTTCCTAATCTTTCTGTTCAAGCGCCATCTAC  1.29 RPM ratio (pull-down/input)
36. GATGATTGTTCTCCCAGCTGATGAATTGTATTAGTCGAGTAAACAAATTTTCCTAATCTTTCTGTTCAAGCGCCATCTAC  1.3 RPM ratio (pull-down/input)
37. GATGATTGTTCTCCCAGCTGATGAATTTCTGCATTCGAGTAAACAAATTTTCCTAATCTTTCTGTTCAAGCGCCATCTAC  1.35 RPM ratio (pull-down/input)
38. GATGATTGTTCTCCCAGCTGATGAATTAAAACATTCGAGTAAACAAATTTTCCTAATCTTTCTGTTCAAGCGCCATCTAC  1.4 RPM ratio (pull-down/input)
39. GATGATTGTTCTCCCAGCTGATGAATTGCATTCATCGAGTAAACAAATTTTCCTAATCTTTCTGTTCAAGCGCCATCTAC  1.46 RPM ratio (pull-down/input)
40. GATGATTGTTCTCCCAGCTGATGAATTTTTGCATTCGAGTAAACAAATTTTCCTAATCTTTCTGTTCAAGCGCCATCTAC  1.48 RPM ratio (pull-down/input)
41. GATGATTGTTCTCCCAGCTGATGAATTGCATTCTTCGAGTAAACAAATTTTCCTAATCTTTCTGTTCAAGCGCCATCTAC  1.61 RPM ratio (pull-down/input)
42. GATGATTGTTCTCCCAGCTGATGAATTGATGCATTCGAGTAAACAAATTTTCCTAATCTTTCTGTTCAAGCGCCATCTAC  1.74 RPM ratio (pull-down/input)
43. GATGATTGTTCTCCCAGCTGATGAATTGCAACATTCGAGTAAACAAATTTTCCTAATCTTTCTGTTCAAGCGCCATCTAC  1.75 RPM ratio (pull-down/input)
44. GATGATTGTTCTCCCAGCTGATGAATTGCATCATTCGAGTAAACAAATTTTCCTAATCTTTCTGTTCAAGCGCCATCTAC  1.84 RPM ratio (pull-down/input)
45. GATGATTGTTCTCCCAGCTGATGAATTGTTGCATTCGAGTAAACAAATTTTCCTAATCTTTCTGTTCAAGCGCCATCTAC  1.87 RPM ratio (pull-down/input)
46. GATGATTGTTCTCCCAGCTGATGAATTCTGTTTTTCGAGTAAACAAATTTTCCTAATCTTTCTGTTCAAGCGCCATCTAC  1.99 RPM ratio (pull-down/input)
47. GATGATTGTTCTCCCAGCTGATGAATTCCTGTTTTCGAGTAAACAAATTTTCCTAATCTTTCTGTTCAAGCGCCATCTAC  2.04 RPM ratio (pull-down/input)
48. GATGATTGTTCTCCCAGCTGATGAATTAGTATTTTCGAGTAAACAAATTTTCCTAATCTTTCTGTTCAAGCGCCATCTAC  2.28 RPM ratio (pull-down/input)
49. GATGATTGTTCTCCCAGCTGATGAATTCGTGTTTTCGAGTAAACAAATTTTCCTAATCTTTCTGTTCAAGCGCCATCTAC  2.29 RPM ratio (pull-down/input)
50. GATGATTGTTCTCCCAGCTGATGAATTCGTGTTGTCGAGTAAACAAATTTTCCTAATCTTTCTGTTCAAGCGCCATCTAC  2.52 RPM ratio (pull-down/input)
51. GATGATTGTTCTCCCAGCTGATGAATTAGTATTGTCGAGTAAACAAATTTTCCTAATCTTTCTGTTCAAGCGCCATCTAC  2.55 RPM ratio (pull-down/input)
